The whole screen tested about 5,500 compounds, of which about 2,000 (36%) were called active. Roughly 18% stayed inconclusive and do not appear here. The list shows a part of the results. Values without a mark were called inactive. Cut-off read from the data, not from the text of the source: active = normalized growth mostly below about 0.91 (no sharp cut-off); inconclusive = no clear call, values can overlap the other calls; inactive = mostly above about 0.92.
Assay: chemical genetic growth profiling, strain panel (AID 1159580);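 note: tested at 20 µM; growth read once vehicle control cultures reached saturation at 30 °C; 1 = growth at the plate median or of vehicle wells; lower values mean less growth of the strain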
Conditions: growth OD

## Nc1ccc(-n2nc(C(F)(F)F)cc2C(F)(F)F)cc1
S. cerevisiae deletion strains, locus YAL013W, strain DEP1, active compounds read low
  normalized growth: 1
S. cerevisiae deletion strains, locus YBR229C, strain ROT2, active compounds read low
  normalized growth: 0.986
S. cerevisiae deletion strains, locus YDL101C, strain DUN1, active compounds read low
  normalized growth: 1
S. cerevisiae deletion strains, locus YDR150W, strain NUM1, active compounds read low
  normalized growth: 0.902
S. cerevisiae deletion strains, locus YEL061C, strain CIN8, active compounds read low
  normalized growth: 0.998
S. cerevisiae deletion strains, locus YGR078C, strain PAC10, active compounds read low
  normalized growth: 1.01
S. cerevisiae deletion strains, locus YGR229C, strain SMI1, active compounds read low
  normalized growth: 0.99
S. cerevisiae deletion strains, locus YHR030C, strain SLT2, active compounds read low
  normalized growth: 0.661 (active)
S. cerevisiae deletion strains, locus YHR087W, strain rtc3, active compounds read low
  normalized growth: 1.01
S. cerevisiae deletion strains, locus YJR043C, strain POL32, active compounds read low
  normalized growth: 0.992
S. cerevisiae deletion strains, locus YJR075W, strain HOC1, active compounds read low
  normalized growth: 0.938
S. cerevisiae deletion strains, locus YLR039C, strain RIC1, active compounds read low
  normalized growth: 0.842
S. cerevisiae deletion strains, locus YLR058C, strain SHM2 (second series), active compounds read low
  normalized growth: 0.975
S. cerevisiae deletion strains, locus YLR085C, strain ARP6, active compounds read low
  normalized growth: 0.603 (active)
S. cerevisiae deletion strains, locus YLR262C, strain YPT6, active compounds read low
  normalized growth: 0.904
S. cerevisiae deletion strains, locus YML094W, strain GIM5, active compounds read low
  normalized growth: 0.975
S. cerevisiae deletion strains, locus YMR219W, strain ESC1, active compounds read low
  normalized growth: 0.986
S. cerevisiae deletion strains, locus YMR263W, strain SAP30, active compounds read low
  normalized growth: 0.963
S. cerevisiae deletion strains, locus YNL153C, strain GIM3, active compounds read low
  normalized growth: 1
S. cerevisiae deletion strains, locus YNL298W, strain CLA4 (second series), active compounds read low
  normalized growth: 0.855
S. cerevisiae deletion strains, locus YNL322C, strain KRE1, active compounds read low
  normalized growth: 0.969
S. cerevisiae deletion strains, locus YNR030W, strain Alg12, active compounds read low
  normalized growth: 0.951
S. cerevisiae deletion strains, locus YOL006C, strain TOP1, active compounds read low
  normalized growth: 0.866
S. cerevisiae deletion strains, locus YPL055C, strain LGE1, active compounds read low
  normalized growth: 0.929
S. cerevisiae deletion strains, locus YPL241C, strain CIN2, active compounds read low
  normalized growth: 0.825 (active)
S. cerevisiae deletion strains, locus YPR135W, strain CTF4, active compounds read low
  normalized growth: 0.694
S. cerevisiae strains, strain wild type, active compounds read low
  normalized growth: 0.974

From PubChem BioAssay AID1159580 (chemical genetic matrix, 2015)
